Where “and” joins values, the source holds several entries; their conditions need not be identical. Identical values can stand only once. Records with an inconclusive call do not appear. Calls of active or inactive are those of the source. Rule for the calls, unless noted: active = hit-call score of the fitted dose curve at least 0.9, where 1 is the maximum; inactive = score below 0.9.
What was measured:
[1] = ATG_M_06_TRANS: Attagene TRANS-FACTORIAL HepG2 Assay for M06 Transcription Factor (Internal Marker) (AID 2282983; active = hit-call score of the fitted dose curve at least 0.9, where 1 is the maximum;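 note: reporter transcript level by RT-PCR then capillary electrophoresis fluorescence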); conditions: HepG2 Attagene TRANS M06 internal marker reporter
Outline: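 Read-out: fluorescent reporter cDNA fragments resolved by capillary electrophoresis after RT-PCR and HpaI cut. Source cells were HepG2 carrying transfected multi-reporter GAL4 constructs, dosed 24 h. Increase over DMSO control analysed.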

[2] = ATG_M_32_TRANS: Attagene TRANS-FACTORIAL HepG2 Assay for M32 Transcription Factor (Internal Marker) (AID 2282984; active = hit-call score of the fitted dose curve at least 0.9, where 1 is the maximum;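 note: transcript level of a background control reporter unit measured by RT-PCR and capillary electrophoresis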); conditions: HepG2 Attagene TRANS M32 internal marker reporter
Outline: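 Internal background reporter in transfected HepG2: after 24 h chemical exposure, RNA reverse-transcribed, reporter cDNA amplified, fluorescently labelled and HpaI-cut, then sized by capillary electrophoresis. Gain of signal fitted against DMSO control.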

[3] = molecular target: Nuclear receptor subfamily 4 group A member 2 (Homo sapiens) (UniProt P43354); assay: ATG_NURR1_TRANS: Attagene TRANS-FACTORIAL HepG2 Assay for human Nuclear Receptor Related Protein 1 (NURR1) (AID 2282985; active = hit-call score of the fitted dose curve at least 0.9, where 1 is the maximum); conditions: HepG2 Attagene TRANS reporter, mRNA readout
Outline: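 Reporter transcript induction, measured by RT-PCR with fluorescent labelling, HpaI digestion and capillary electrophoresis, after 24 hr dosing of human HepG2 cells transiently expressing an exogenous NR-Gal4 fusion with GAL4-UAS-driven reporters; DMSO as baseline.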

[4] = molecular target: Transcriptional activator Myb (Homo sapiens) (UniProt P10242); assay: ATG_Myb_CIS: Attagene CIS-FACTORIAL HepG2 Assay for human Myeloblastosis (Myb) Proto-Oncogene Transcription Factor (AID 2282986); conditions: HepG2 Attagene CIS-FACTORIAL Myb reporter transcription; actives raise or lower the signal
Outline: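 Using HepG2 liver cells bearing transiently transfected cis-promoter reporter constructs, the assay measures induction or loss of reporter mRNA after 24 hours of dosing. Detection used fluorescently labeled RT-PCR products separated by capillary electrophoresis.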

[5] = molecular target: Nuclear respiratory factor 1 (Homo sapiens) (UniProt Q16656); assay: ATG_NRF1_CIS: Attagene CIS-FACTORIAL HepG2 Assay for human Nuclear Respiratory Factor 1 (NRF1) Orphan Gene (AID 2282987); conditions: HepG2 NRF1 cis-element reporter, Attagene multiplex; actives raise or lower the signal
Outline: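 Reporter mRNA induction or loss in HepG2 cells after 24 h dosing; cis-regulated reporter constructs report endogenous transcription-factor activity. Quantified by RT-PCR/capillary electrophoresis fluorescence, DMSO-referenced.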

[6] = ATG_NFI_CIS: Attagene CIS-FACTORIAL HepG2 Assay for human Nuclear Factor I (NFI) (AID 2282989); conditions: HepG2 cis-regulatory reporter, NFI response element transcription; actives raise or lower the signal
Outline: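 Cells: human liver HepG2, transiently transfected with promoter-regulated reporter transcription units. Exposure 24 h. Detection: fluorescent RT-PCR products separated by capillary electrophoresis, normalised to DMSO negative control.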

[7] = ATG_NF_kB_CIS: Attagene CIS-FACTORIAL HepG2 Assay for human Nuclear Factor Kappa B (NF-kB) (AID 2282991); conditions: HepG2 Attagene cis-factorial NF-kB reporter mRNA; actives raise or lower the signal
Outline: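 DMSO served as negative control and baseline for bidirectional curve fitting. Transiently transfected HepG2 cells were dosed for 24 h, then reporter transcripts were measured by RT-PCR with capillary electrophoresis detection.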

[8] = ATG_NRF2_ARE_CIS: Attagene CIS-FACTORIAL HepG2 Assay for human Nuclear Factor Erythroid 2 Related Factor 2 (NFR2) response to Antioxidant Response Elements (ARE) (AID 2282992); conditions: HepG2 Attagene ARE/NRF2 reporter, transcription factor activity; actives raise or lower the signal;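 for AC50: reporter mRNA level measured by RT-PCR and capillary electrophoresis fluorescence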
Outline: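 Endogenous transcription factor activity in human liver HepG2 cells is tracked via a cis-element-driven reporter within a multiplexed set. mRNA induction is read by RT-PCR and capillary electrophoresis after 24 h, with DMSO as baseline.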

[9] = ATG_Oct_MLP_CIS: Attagene CIS-FACTORIAL HepG2 Assay for human Octamer-Binding Transcription Factor (Oct) (AID 2282993); conditions: HepG2 Attagene cis-factorial Oct reporter, mRNA; actives raise or lower the signal
Outline: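 HepG2, transient MRTU transfection, cis promoter elements; 24 h dosing; RT-PCR/CE fluorescence read-out of reporter mRNA; fit both directions vs DMSO.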

[10] = molecular target: Cellular tumor antigen p53 (Homo sapiens) (UniProt P04637); assay: ATG_p53_CIS: Attagene CIS-FACTORIAL HepG2 Assay for human p53 Transcription Factor (AID 2282994); conditions: HepG2 p53 cis-element reporter, Attagene mRNA; actives raise or lower the signal
Outline: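 Steps: transfect HepG2 with multiplexed cis reporter constructs; dose chemicals 24 h; extract RNA, reverse-transcribe, PCR-amplify reporter sequences; FAM-label, HpaI-digest, resolve fragments by CE. Activity fitted both directions relative to DMSO.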

[11] = molecular target: human Peroxisome Proliferator-activated Receptor alpha (PPARa), PPARA (gene 5465) (UniProt Q07869); assay: ATG_PPARa_TRANS: Attagene TRANS-FACTORIAL HepG2 Assay for human Peroxisome Proliferator-activated Receptor alpha (PPARa) (AID 2283001; active = hit-call score of the fitted dose curve at least 0.9, where 1 is the maximum)
Outline: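 Reporter transcripts quantified by RT-PCR plus capillary electrophoresis after 24 h treatment, fitted upward relative to DMSO. Cells: human HepG2 transiently carrying multiple GAL4-UAS reporter units driven by NR-Gal4 chimeras.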

[12] = molecular target: human Peroxisome Proliferator-activated Receptor delta (PPARd), PPARD (gene 5467) (UniProt Q03181); assay: ATG_PPARd_TRANS: Attagene TRANS-FACTORIAL HepG2 Assay for human Peroxisome Proliferator-activated Receptor delta (PPARd) (AID 2283002; active = hit-call score of the fitted dose curve at least 0.9, where 1 is the maximum)
Outline: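 Read-out is induced reporter mRNA, quantified by RT-PCR with fluorescent labelling and capillary electrophoresis after 24 h dosing. Cells are HepG2 transiently carrying multiple GAL4-UAS reporter units driven by exogenous NR-GAL4 chimeras; DMSO serves as baseline.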

[13] = molecular target: Myc proto-oncogene protein (Homo sapiens) (UniProt P01106); assay: ATG_Myc_CIS: Attagene CIS-FACTORIAL HepG2 Assay for human Myelocytomatosis (Myc) Proto-Oncogene Transcription Factor (AID 2282990); conditions: HepG2, Attagene cis-reporter transcription factor activity; actives raise or lower the signal
Outline: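 After 24 h chemical treatment of HepG2 cells carrying multiplexed cis-regulated reporter constructs, reporter transcripts quantified by RT-PCR and capillary electrophoresis of fluorescent fragments. Gain or loss fitted against DMSO baseline.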

[14] = molecular target: Hepatocyte nuclear factor 4-alpha (Homo sapiens) (UniProt P41235); assay: ATG_HNF4a_TRANS: Attagene TRANS-FACTORIAL HepG2 Assay for human Hepatocyte Nuclear Factor 4 alpha (HNF4a) (AID 2282982; active = hit-call score of the fitted dose curve at least 0.9, where 1 is the maximum); conditions: HepG2 HNF4a transactivation reporter, mRNA readout
Outline: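 Activity of an exogenous HNF4a–Gal4 fusion scored as induced GAL4-UAS reporter transcripts after 24 h chemical exposure of transfected human HepG2 cells. Read-out via RT-PCR with 6-FAM labelling and capillary electrophoresis; rise over DMSO baseline.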

[15] = molecular target: human Retinoic Acid Receptor beta (RARb), RARB (gene 5915) (UniProt P10826); assay: ATG_RARb_TRANS: Attagene TRANS-FACTORIAL HepG2 Assay for human Retinoic Acid Receptor beta (AID 2283004; active = hit-call score of the fitted dose curve at least 0.9, where 1 is the maximum)
Outline: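 Readout is reporter mRNA induction: RNA reverse-transcribed, PCR-amplified, FAM-labelled, HpaI-cut and resolved by capillary electrophoresis. Transiently transfected HepG2 cells carrying exogenous NR–Gal4 chimeras were dosed for 24 h; activity fitted upward relative to DMSO.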

[16] = BSK_3C_TissueFactor: BioMAP Diversity Plus: 3C Assay for Tissue Factor Biomarker Activity (AID 2282997); conditions: BioMAP 3C HUVEC, tissue factor biomarker readout; actives raise or lower the signal
Outline: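 HUVEC, 3C system, 24 h post-dose; Tissue Factor by ELISA; bidirectional fit vs DMSO baseline.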

[17] = BSK_3C_uPAR: BioMAP Diversity Plus: 3C Assay for Urokinase-type plasminogen activator receptor (uPAR) Biomarker Activity (AID 2282998); conditions: BioMAP 3C HUVEC, uPAR biomarker ELISA; actives raise or lower the signal
Outline: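 A multiplexed primary-cell system built on human umbilical vein endothelium was used, with chemical present for 24 h before reading. Cell-surface uPAR was detected by ELISA; signal change in either direction counted against DMSO.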

[18] = BSK_4H_Eotaxin3: BioMAP Diversity Plus: 4H Assay for Eotaxin 3 Biomarker Activity (AID 2283000); conditions: primary human endothelial cells (HUVEC); actives raise or lower the signal
Outline: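 Readout is Eotaxin-3 (CCL26) level by ELISA in primary human umbilical vein endothelial cells harvested 24 h after chemical exposure; activity fitted in both directions against DMSO control.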

[19] = read-out: Intercellular Adhesion Molecule 1 (ICAM1), ICAM1 (gene 3383); assay: BSK_3C_ICAM1: BioMAP Diversity Plus: 3C Assay for Intercellular Adhesion Molecule 1 (ICAM1) Biomarker Activity (AID 2283003); conditions: primary human endothelial cells (HUVEC); actives raise or lower the signal
Outline: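 ELISA readout of ICAM1 in human umbilical vein endothelial cells in the 3C system, taken 24 h post-dose. Gain or loss of signal versus DMSO was fitted in both directions, with SRB total-protein staining run in parallel.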

[20] = BSK_3C_VCAM1: BioMAP Diversity Plus: 3C Assay for Vascular cell adhesion molecule 1 (VCAM1) Biomarker Activity (AID 2282999); conditions: BioMAP 3C HUVEC, VCAM1 ELISA, cytokine-stimulated; actives raise or lower the signal
Outline: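 Activity fitted in both directions relative to DMSO, with ELISA measurement of the surface marker on primary HUVEC (3C) at 24 h post-treatment; parallel SRB staining (0.1% SRB, TCA-fixed, 560 nm) flagged overt cytotoxicity.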

Measured: AC50

Chain of Cellular tumor antigen p53 (Homo sapiens) (P04637 whole entry, looked up, the tested form may be a part): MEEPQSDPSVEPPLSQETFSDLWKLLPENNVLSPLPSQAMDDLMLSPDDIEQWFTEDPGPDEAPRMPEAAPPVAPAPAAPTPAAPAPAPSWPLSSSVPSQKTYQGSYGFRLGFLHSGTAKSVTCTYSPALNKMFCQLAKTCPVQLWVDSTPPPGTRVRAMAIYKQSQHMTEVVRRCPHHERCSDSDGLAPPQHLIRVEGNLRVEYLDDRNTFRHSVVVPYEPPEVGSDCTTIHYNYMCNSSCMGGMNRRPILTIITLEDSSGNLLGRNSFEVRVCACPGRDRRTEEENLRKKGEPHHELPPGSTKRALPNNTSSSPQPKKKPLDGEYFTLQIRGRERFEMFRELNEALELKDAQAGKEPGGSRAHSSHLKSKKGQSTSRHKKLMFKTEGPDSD
Chain of Nuclear respiratory factor 1 (Homo sapiens) (Q16656 whole entry, looked up): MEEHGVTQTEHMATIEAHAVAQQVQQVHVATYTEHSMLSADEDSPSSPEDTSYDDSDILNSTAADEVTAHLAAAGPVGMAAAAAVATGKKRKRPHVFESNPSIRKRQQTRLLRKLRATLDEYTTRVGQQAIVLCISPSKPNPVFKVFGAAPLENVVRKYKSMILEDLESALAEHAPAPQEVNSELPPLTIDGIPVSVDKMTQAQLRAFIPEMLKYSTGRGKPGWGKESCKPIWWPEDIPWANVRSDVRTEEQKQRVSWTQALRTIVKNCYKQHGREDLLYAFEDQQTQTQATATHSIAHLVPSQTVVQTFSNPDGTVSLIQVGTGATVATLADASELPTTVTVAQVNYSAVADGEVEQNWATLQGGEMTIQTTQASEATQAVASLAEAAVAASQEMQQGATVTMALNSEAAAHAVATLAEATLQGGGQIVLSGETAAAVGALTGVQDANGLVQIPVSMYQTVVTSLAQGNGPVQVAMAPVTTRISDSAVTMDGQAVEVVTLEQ
Chain of Myc proto-oncogene protein (Homo sapiens) (P01106 whole entry, looked up, the tested form may be a part): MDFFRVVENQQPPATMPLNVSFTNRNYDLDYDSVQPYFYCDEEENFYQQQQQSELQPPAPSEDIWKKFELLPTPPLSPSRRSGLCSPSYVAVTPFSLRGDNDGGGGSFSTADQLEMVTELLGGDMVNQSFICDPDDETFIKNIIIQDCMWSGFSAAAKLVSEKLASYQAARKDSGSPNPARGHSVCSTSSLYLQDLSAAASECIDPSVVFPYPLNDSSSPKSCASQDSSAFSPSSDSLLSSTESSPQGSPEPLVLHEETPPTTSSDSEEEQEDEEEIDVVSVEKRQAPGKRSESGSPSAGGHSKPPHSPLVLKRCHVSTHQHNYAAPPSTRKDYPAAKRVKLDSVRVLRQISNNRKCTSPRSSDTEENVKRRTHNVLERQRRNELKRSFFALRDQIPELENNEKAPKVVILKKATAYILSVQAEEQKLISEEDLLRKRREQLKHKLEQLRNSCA
Chain of human Peroxisome Proliferator-activated Receptor alpha (PPARa), PPARA (gene 5465) (Q07869 whole entry, looked up, the tested form may be a part): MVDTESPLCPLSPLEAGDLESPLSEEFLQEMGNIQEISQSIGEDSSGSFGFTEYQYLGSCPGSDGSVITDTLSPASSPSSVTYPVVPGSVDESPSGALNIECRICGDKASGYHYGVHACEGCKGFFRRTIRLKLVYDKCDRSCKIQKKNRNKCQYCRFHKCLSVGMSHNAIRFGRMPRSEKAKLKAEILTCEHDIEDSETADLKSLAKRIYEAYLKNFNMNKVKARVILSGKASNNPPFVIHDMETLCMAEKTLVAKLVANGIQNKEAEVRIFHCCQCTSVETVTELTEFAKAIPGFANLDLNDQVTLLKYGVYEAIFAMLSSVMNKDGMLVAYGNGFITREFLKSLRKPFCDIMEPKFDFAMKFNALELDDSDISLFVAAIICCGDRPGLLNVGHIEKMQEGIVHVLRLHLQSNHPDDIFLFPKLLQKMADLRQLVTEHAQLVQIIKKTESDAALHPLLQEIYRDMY
Chain of human Peroxisome Proliferator-activated Receptor delta (PPARd), PPARD (gene 5467) (Q03181 whole entry, looked up, the tested form may be a part): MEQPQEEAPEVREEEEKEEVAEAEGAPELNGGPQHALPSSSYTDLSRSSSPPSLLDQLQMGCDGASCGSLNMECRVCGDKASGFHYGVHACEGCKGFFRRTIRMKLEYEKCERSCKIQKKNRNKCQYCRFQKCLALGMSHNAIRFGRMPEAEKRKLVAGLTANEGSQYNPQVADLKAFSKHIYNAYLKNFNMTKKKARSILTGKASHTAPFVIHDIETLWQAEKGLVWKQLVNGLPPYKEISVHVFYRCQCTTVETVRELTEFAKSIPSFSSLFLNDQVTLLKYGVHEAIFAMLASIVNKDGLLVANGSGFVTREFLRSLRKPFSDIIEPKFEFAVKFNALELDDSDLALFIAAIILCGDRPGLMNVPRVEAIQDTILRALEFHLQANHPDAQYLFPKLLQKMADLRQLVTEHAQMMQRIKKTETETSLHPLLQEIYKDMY
Chain of Nuclear receptor subfamily 4 group A member 2 (Homo sapiens) (P43354 whole entry, looked up, the tested form may be a part): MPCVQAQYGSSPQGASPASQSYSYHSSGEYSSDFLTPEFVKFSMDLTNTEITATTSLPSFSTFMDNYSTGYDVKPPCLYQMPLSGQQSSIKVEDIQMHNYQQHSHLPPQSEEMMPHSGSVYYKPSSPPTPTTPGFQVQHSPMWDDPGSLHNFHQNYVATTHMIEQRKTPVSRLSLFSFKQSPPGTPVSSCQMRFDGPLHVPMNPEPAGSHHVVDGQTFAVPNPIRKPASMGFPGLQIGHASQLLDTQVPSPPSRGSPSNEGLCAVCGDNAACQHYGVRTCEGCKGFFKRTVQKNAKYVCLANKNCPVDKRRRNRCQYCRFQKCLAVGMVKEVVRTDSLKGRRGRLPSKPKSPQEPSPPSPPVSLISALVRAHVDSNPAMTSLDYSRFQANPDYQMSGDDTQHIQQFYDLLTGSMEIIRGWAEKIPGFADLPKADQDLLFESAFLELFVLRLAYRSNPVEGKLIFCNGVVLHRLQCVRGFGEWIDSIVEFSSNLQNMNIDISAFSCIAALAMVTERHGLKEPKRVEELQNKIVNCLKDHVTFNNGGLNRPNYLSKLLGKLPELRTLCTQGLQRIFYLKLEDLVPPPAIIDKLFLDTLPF
Chain of human Retinoic Acid Receptor beta (RARb), RARB (gene 5915) (P10826 whole entry, looked up, the tested form may be a part): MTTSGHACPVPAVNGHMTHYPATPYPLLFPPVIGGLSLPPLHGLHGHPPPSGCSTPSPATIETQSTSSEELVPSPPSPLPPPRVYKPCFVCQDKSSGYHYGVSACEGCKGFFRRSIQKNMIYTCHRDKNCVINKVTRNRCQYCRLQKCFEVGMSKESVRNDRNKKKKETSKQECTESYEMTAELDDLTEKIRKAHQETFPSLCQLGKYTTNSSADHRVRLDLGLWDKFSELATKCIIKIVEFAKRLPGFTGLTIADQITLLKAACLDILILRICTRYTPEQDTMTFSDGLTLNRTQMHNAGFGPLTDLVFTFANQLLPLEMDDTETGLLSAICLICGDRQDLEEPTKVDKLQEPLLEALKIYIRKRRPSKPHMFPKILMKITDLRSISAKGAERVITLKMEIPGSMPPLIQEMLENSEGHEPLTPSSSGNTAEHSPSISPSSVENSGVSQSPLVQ
Chain of Transcriptional activator Myb (Homo sapiens) (P10242 whole entry, looked up): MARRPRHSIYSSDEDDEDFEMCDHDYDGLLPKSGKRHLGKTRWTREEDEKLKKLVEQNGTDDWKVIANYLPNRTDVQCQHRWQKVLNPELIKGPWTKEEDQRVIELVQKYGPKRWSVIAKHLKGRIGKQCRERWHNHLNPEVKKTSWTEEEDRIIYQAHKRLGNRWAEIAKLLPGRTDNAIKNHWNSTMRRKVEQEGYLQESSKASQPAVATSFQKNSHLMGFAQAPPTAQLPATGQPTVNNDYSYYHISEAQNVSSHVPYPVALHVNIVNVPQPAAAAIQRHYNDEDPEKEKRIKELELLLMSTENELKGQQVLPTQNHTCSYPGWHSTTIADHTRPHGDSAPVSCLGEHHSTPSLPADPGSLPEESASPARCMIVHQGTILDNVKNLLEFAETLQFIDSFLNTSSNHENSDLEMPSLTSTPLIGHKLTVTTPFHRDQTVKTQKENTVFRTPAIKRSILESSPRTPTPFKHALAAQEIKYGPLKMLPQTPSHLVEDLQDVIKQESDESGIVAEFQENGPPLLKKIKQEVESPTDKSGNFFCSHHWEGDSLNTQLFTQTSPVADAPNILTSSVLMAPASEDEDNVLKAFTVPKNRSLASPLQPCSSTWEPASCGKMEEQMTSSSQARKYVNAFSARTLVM
Chain of Hepatocyte nuclear factor 4-alpha (Homo sapiens) (P41235 whole entry, looked up, the tested form may be a part): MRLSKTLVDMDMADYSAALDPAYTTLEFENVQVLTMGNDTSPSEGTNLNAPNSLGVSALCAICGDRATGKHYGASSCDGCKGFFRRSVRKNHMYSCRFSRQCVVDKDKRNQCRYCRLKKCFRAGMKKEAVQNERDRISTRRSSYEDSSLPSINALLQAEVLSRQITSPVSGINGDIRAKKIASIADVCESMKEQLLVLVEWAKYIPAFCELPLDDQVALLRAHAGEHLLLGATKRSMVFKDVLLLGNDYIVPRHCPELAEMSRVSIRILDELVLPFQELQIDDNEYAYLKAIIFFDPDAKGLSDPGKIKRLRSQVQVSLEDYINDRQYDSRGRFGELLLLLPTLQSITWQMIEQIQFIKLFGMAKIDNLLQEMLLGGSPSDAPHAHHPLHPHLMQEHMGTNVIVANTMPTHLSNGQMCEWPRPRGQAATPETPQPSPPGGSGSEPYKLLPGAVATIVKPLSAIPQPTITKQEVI

Brc1c(Br)c(Br)c(Oc2c(Br)c(Br)c(Br)c(Br)c2Br)c(Br)c1Br
not listed: [13] | [14] | [15] | [16] | [17] | [18] | [19] | [20]
inactive: all other assays above

COCCl
inactive: [1] | [2] | [4] | [5] | [6] | [13] | [7] | [8] | [9] | [11] | [12]

Nc1ccc(-c2ccccc2)cc1
active: [8] 32 µM
not listed: [14] | [15] | [16] | [17] | [18] | [19] | [20]
inactive: all other assays above

CN(C)[C@@H]1C(=O)C(C(N)=O)=C(O)[C@@]2(O)C(=O)C3=C(O)c4c(O)ccc(Cl)c4[C@@](C)(O)[C@H]3C[C@@H]12
active: [8] 20.3 µM
not listed: [14] | [15] | [16] | [17] | [18] | [19] | [20]
inactive: all other assays above

O=C1C[C@@H]2OCC=C3CN4CC[C@]56c7ccccc7N1[C@H]5[C@H]2[C@H]3C[C@H]46
inactive: [1] | [2] | [3] | [4] | [5] | [6] | [13] | [7] | [8] | [9] | [10]

O=c1[nH]c2ccccc2n1C1CCN(CCCC(c2ccc(F)cc2)c2ccc(F)cc2)CC1
active: [8] 3.15 µM
inactive: [1] | [2] | [3] | [4] | [5] | [6] | [13] | [7] | [9] | [10]

NC(=O)c1ccc(N)nc1
inactive: [14] | [4] | [5] | [6] | [13] | [7] | [8] | [9] | [11] | [15]

O=c1[nH]c(=O)n(Cl)c(=O)n1Cl
inactive: [1] | [2] | [3] | [4] | [5] | [6] | [8] | [9] | [11]

Cc1cc(Cl)ccc1OC(C)C(=O)O (stereo not drawn)
not listed: [3] | [12] | [14] | [15] | [20]
inactive: all other assays above

N#Cc1ccccc1N
inactive: [14] | [4] | [5] | [6] | [13] | [7] | [8] | [9] | [10] | [11] | [15]

Cc1cc(C)cc(C)c1
not listed: [3] | [8] | [10] | [12] | [14]
inactive: all other assays above

CC(C)O.CC(C)O.OCCN(CCO)CCO.OCCN(CCO)CCO.[Ti]
not listed: [3] | [10] | [12] | [14] | [20]
inactive: all other assays above

Oc1cc(Cl)c(Cl)cc1Cl
inactive: [1] | [2] | [4] | [5] | [7] | [8] | [11]
active: [6] 66.4 µM | [13] 152 µM | [9] 66.2 µM | [16] 20 µM | [17] 14.7 µM | [18] 27.6 µM

CC1(C)COP(Oc2ccccc2)OC1
inactive: [1] | [2] | [3] | [4] | [5] | [6] | [13] | [7] | [8] | [9] | [11]

CC(O)(CS(=O)(=O)c1ccc(F)cc1)C(=O)Nc1ccc(C#N)c(C(F)(F)F)c1 (stereo not drawn)
inactive: [1] | [2] | [4] | [5] | [6] | [13] | [7] | [10]
active: [8] 94.5 µM | [9] 58 µM

BrCC(Br)c1ccccc1 (stereo not drawn)
inactive: [1] | [2] | [3] | [4] | [6] | [13] | [7] | [8] | [9] | [11]

COc1ccc([N+](=O)[O-])cc1O
inactive: [1] | [2] | [4] | [6] | [13] | [7] | [8] | [9] | [11]

Cc1cccc(C)c1NC(=O)CN1CCCC1=O
inactive: [1] | [4] | [5] | [6] | [7] | [9] | [10] | [11] | [15]

Cc1cc(Cl)ccc1N
active: [8] 27.4 µM and 36.6 µM
not listed: [2] | [3] | [7] | [10] | [12] | [14] | [15] | [20]
inactive: all other assays above

OCCN(CCO)CCO
not listed: [2] | [3] | [10] | [12] | [14] | [15] | [20]
inactive: all other assays above

Reference: PubChem BioAssay (EPA / NIEHS)
